Inconclusive results are not listed. The source holds several records for some structures; these can differ, active in one and inactive in another. The source made the active and inactive calls. How the source made its calls: active means hit-call score of the fitted dose curve at least 0.9, where 1 is the maximum; inconclusive means response in the unintended direction; inactive means score below 0.9.
molecular target: Cellular tumor antigen p53 (Homo sapiens) (UniProt P04637); assay: TOX21_p53_BLA_p2_ratio: Tox21 HCT-116 p53 Agonism Beta-lactamase Assay, Ratio, Phase 2 (AID 2283592)
Sequence (P04637 whole entry, looked up, the tested form may be a part): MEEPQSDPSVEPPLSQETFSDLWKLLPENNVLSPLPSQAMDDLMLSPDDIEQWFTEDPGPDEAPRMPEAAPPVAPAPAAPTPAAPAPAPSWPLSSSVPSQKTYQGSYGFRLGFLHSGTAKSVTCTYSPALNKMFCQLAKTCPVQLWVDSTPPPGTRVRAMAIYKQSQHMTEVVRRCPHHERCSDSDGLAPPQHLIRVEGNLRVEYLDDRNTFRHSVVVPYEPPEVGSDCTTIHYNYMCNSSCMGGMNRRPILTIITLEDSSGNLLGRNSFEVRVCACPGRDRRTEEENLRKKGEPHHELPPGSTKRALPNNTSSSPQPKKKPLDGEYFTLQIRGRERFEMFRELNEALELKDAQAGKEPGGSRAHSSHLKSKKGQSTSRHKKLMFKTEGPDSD
From the text: TOX21_p53_BLA_p2 is a cell-based, single-readout assay that uses HCT116, a human intestinal cell line, […] in a 1536-well plate.TOX21_p53_BLA_p2_ratio is an assay readout measuring reporter gene via receptor activity and designed using inducible reporter (beta lactamase induction) detected with GAL4 b-lactamase reporter gene. The signal is derived from the ratio of cleaved (ch2) to uncleaved (ch1) reporter gene substrate used as the measure of target activity.Data from the assay component TOX21_p53_BLA_p2_ratio was analyzed into 1 assay endpoint. This assay endpoint, TOX21_p53_BLA_p2_ratio, was analyzed in the positive analysis fitting direction relative to DMSO as the negative control and baseline of activity. Using a type of inducible reporter, gain-of-signal activity can be used to understand changes in the reporter gene as they relate to the gene TP53. Furthermore, this assay endpoint can be referred to as a primary readout, because this assay has produced multiple assay endpoints and this ratio serves a reporter gene function to understand target activity. To generalize the intended target to other relatable targets, this assay endpoint is annotated to the DNA binding intended target family, where the subfamily is tumor suppressor.
Thawing Method: Place 14 mL of pre-warmed thaw medium into a 15 mL of conical tub. Remove the vial of cells to be thawed from liquid nitrogen and thaw rapidly by placing at 37C in a water bath with gentle agitation for 1-2 minutes. Decontaminate the vial by wiping with 70% ethanol before opening in a biological safety cabinet. Transfer the vial contents drop-wise into 14 mL of thaw medium in a sterile 15-mL conical tub. Centrifuge cells at 900 rpm for 4 minutes and resuspend in thaw medium. Transfer contents to the T75 tissue culture flask containing Thaw Medium and place flask in a humidified 37C/5% CO2 incubator. Switch to growth medium at first passage.Propagation Method: Aspirate medium, rinse once in DPBS, add 0.25% Trypsin/EDTA and swirl to coat the cell evenly. Add an equal volume of Growth Medium to inactivate Trypsin after 2-3 minutes incubation at 37C. Centrifuge cells at 900 rpm for 4 minutes and resuspend in growth medium. Cell should be passage or fed at least twice a week.Assay Protocol: Harvest cells from culture in growth medium and resuspend in assay medium. 2.2 Dispense 4000 cells/5 uL/well into 1536-well black/clear bottom plates using a Multidrop dispenser. After the cells were incubated at 37C for 5 hours, 23 nL of compounds dissolved in DMSO were transferred to the assay plate by a PinTool resulting in a 217-fold dilution. Incubate the plates for 16 hours at 37C, 5% CO2. Add 1 uL of 6X LiveBLAzer FRET B/G (CCF4-AM) Substrate Mixture to each well using a BioRAPTR dispenser and incubate the plates at room temperature for 2 hours. Measure fluorescence intensity at 460 and 530 nm emission and 405 nm excitation by an Envision detector. Data is expressed as the ratio of 460nm/530nm emissions. Add 4 uL of Cell-titer Glo to each well using BioRAPTR and incubate the plates at room temperature for 2 hours. Measure fluorescence intensity by a VewLux plate reader.

| SMILES | outcome | AC50 |
| --- | --- | --- |
| CCOC(=O)N(C)N=O | inactive | – |
| CN(C)CCc1c[nH]c2cccc(O)c12 | inactive | – |
| C=Cc1cccc(CCl)c1 | inactive | – |
| C=C[C@H]1CN2CC[C@H]1C[C@H]2[C@H](OC(=O)OCC)c1ccnc2ccc(OC)cc12 | inactive | – |
| C[C@]12CC[C@H]3[C@@H](CCC4=CC(=O)CC[C@@H]43)[C@@H]1CC[C@@H]2O | inactive | – |
| C=CCCC#N | inactive | – |
| BrCBr | inactive | – |
| O=P(O)(Oc1ccccc1)Oc1ccccc1 | inactive | – |
| ClCc1ccc(Cl)cc1Cl | inactive | – |
| Nc1ccccc1 | inactive | – |
| O=C(O)c1cc(Cl)ccc1Cl | inactive | – |
| CC[C@H]1C[C@H]2[C@@H]3CCC4=CC(=O)CC[C@@H]4[C@H]3CC[C@]2(C)[C@H]1O | inactive | – |
| Nc1ccc(Cc2ccc(N)c(Cl)c2)cc1Cl | – | 68.5 µM (active) |
| Cc1nnc2n1-c1sc(Br)cc1C(c1ccccc1Cl)=NC2 | inactive | – |
| Nc1n[nH]c(N)n1 | inactive | – |
| C1CN(P2(N3CC3)=NP(N3CC3)(N3CC3)=NP(N3CC3)(N3CC3)=N2)CCO1 (stereo not given) | inactive | – |
| NC(=O)CI | inactive | – |
| CCCCCCCCCBr | inactive | – |
| O=c1oc2ccccc2c(O)c1C1CCCc2ccccc21 (stereo not given) | inactive | – |
| NC(=O)C(Cl)Cl | inactive | – |

| SMILES | outcome | AC50 |
| --- | --- | --- |
| CC[C@@H](CO)NC(=O)[C@@H]1C=C2c3cccc4c3c(cn4C)C[C@H]2N(C)C1 | inactive | – |
| N#CSCc1ccccc1 | – | 80.2 µM (active) |
| COc1cc(CC(C)N)cc(OC)c1OC (stereo not given) | inactive | – |
| O=C1C(Cl)=C(Cl)C(=O)C(Cl)=C1Cl | inactive | 13.7 µM (active) |
| Clc1ccc(C(Cl)(Cl)Cl)cc1Cl | inactive | – |
| O=C(O)CBr | inactive | – |
| CC(=O)C(Cl)Cl | inactive | – |
| CCCCCCC1CCOC1=O (stereo not given) | inactive | – |
| CC(C)[C@@H](C(=O)O[C@@H](C#N)c1cccc(Oc2ccccc2)c1)c1ccc(Cl)cc1 | inactive | – |
| CCN(CC)C(=O)[C@@H]1C=C2c3cccc4[nH]cc(c34)C[C@H]2N(C)C1 | inactive | – |
| O=[N+]([O-])c1cc(I)c(O)c(I)c1 | – | 17.7 µM (active) |
| O=C(O)COc1ccccc1 | inactive | – |
| Clc1cccc(N2CCNCC2)c1 | inactive | – |
| CC(C)CCCCCCCOP(=O)(Oc1ccccc1)Oc1ccccc1 | inactive | – |
| Cc1ncc2n1-c1ccc(Cl)cc1C(c1ccccc1F)=NC2 | inactive | – |
| COc1ccccc1N1CCNCC1 | inactive | – |
| N#CCNCC#N | inactive | – |
| O=c1c2ccccc2[se]n1-c1ccccc1 | inactive | – |
| CCC(=O)O[C@]1(c2ccccc2)CCN(C)C[C@H]1C | inactive | – |

Source: PubChem BioAssay (EPA / NIEHS)
